In PubChem BioAssay (EPA / NIEHS):
Where “and” joins values, the source holds several entries; their conditions need not be identical. Equal entries are not always repeated. Calls of active or inactive are those of the source. Rule for the calls: active = hit-call score of the fitted dose curve at least 0.9, where 1 is the maximum; inactive = score below 0.9.

Read-out: Interferon-gamma inducible Protein 10 (IP10), CXCL10 (gene 3627)
Assay: BSK_BE3C_IP10: BioMAP Diversity Plus: BE3C Assay for Interferon-gamma inducible Protein 10 (IP10) Biomarker Activity (AID 2283034)
Details: primary human bronchial epithelial cells; actives raise or lower the signal
Description: BSK_BE3C is a cell-based, multiplexed-readout assay that uses bronchial epithelial cell, a human lung primary cell, with measurements taken at 24 hours after chemical dosing in a 96-well plate.BSK_BE3C_IP10 is an assay component measured in the BSK_BE3C assay. It measures IP-10 antibody related to regulation of gene expression using ELISA technology.Data from the assay component BSK_BE3C_IP10 was analyzed into 1 assay endpoint. This assay endpoint, BSK_BE3C_IP10, was analyzed with bidirectional fitting relative to DMSO as the negative control and baseline of activity. Using a type of binding reporter, gain or loss-of-signal activity can be used to understand changes in the signaling as they relate to the gene CXCL10. Furthermore, this assay endpoint can be referred to as a primary readout, because this assay has produced multiple assay endpoints where this one serves a signaling function. To generalize the intended target to other relatable targets, this assay endpoint is annotated to the cytokine intended target family, where the subfamily is chemotactic factor.
The levels of cell surface (or secreted, indicated by the prefix "s") biomarker endpoints were measured by ELISA. Overt cytotoxicity to cells in confluent adherent cultures (all systems other than the BT system) was assessed by measuring total protein levels using sulforhodamine B (SRB) staining in parallel cultures at the time of biomarker measurements, indicated as SRB endpoints. For proliferation assays for adherent cell types, individual cell types are cultured at sub-confluence and relative cell numbers quantified by SRB staining at time points optimized for each system (48 h: 3C and CASM3C systems; 72 h: BT and HDF3CGF systems; 96 h: SAg system). SRB was performed by staining cells with 0.1% SRB after fixation with 10% TCA and reading wells at 560 nm.Viability and proliferation of PBMC (T cells) was quantified by Alamar Blue reduction for the SAg and BT systems. For PBMC viability (referred to as PBMC Cytotoxicity within the assay endpoint names), cells were plated (75,000/well in a 96-well plate) and then chemical samples added for 1 h before addition of activators, SEB and TSST-1 (20 ng/mL final concentration each). Cells were incubated for 90 h. Then, Alamar Blue (20 uL/well) (Invitrogen, Cat DAL1100) was added for 6 h, and the plates were read with a fluorescence microplate reader at 546/580 nm (excitation/emission). For PBMC proliferation, cells were plated and activated as above but incubated for only 16 h prior to addition of Alamar Blue. Plates were read after 6 h.

| Compound | outcome | AC50 |
| --- | --- | --- |
| CCN(CC)c1ccc2c(C)cc(=O)oc2c1 | inactive | – |
| O=C(Cl)C(F)(F)C(F)(F)C(F)(F)C(F)(F)C(F)(F)C(F)(F)C(F)(F)C(F)(F)F | – | 39.8 µM (active) and 36.6 µM (active) and 44.6 µM (active) |
| FC(F)(F)C(F)(F)C(F)(F)C(F)(F)C(F)(F)C(F)(F)C(F)(F)C(F)(F)F | inactive | – |
| CCO[Si](CCC(F)(F)C(F)(F)C(F)(F)C(F)(F)C(F)(F)C(F)(F)F)(OCC)OCC | inactive | – |
| CC(C)(C)C(=O)CC(=O)C(F)(F)C(F)(F)C(F)(F)F | inactive | – |
| O=C(O)C(F)(F)C(F)(F)C(F)(F)C(F)(F)F | inactive | – |
| C=CC(=O)OCC(F)(F)C(F)(F)C(F)(F)C(F)(F)C(F)(F)C(F)(F)C(F)(F)F | inactive | – |
| O=S(=O)(OCC(F)F)C(F)(F)F | inactive | – |
| O=C(CC(=O)C(F)(F)C(F)(F)F)C(F)(F)F | inactive | – |
| FC1CC(F)(F)C(F)(F)C1(F)F (stereo not given) | inactive | – |
| FC(F)(F)C(F)(F)C(F)(F)C(F)(F)C(F)(F)C(F)(F)C(F)(F)I | inactive | – |
| O=C(O)C(F)(F)C(F)(F)C(F)(F)C(F)(F)C(F)(F)C(F)(F)C(F)(F)C(F)(F)C(F)(F)C(F)F | – | 8.14 µM (active) and 8.37 µM (active) |
| CS(C)(=O)=O | inactive | – |
| C=CC(F)(F)C(F)(F)C(F)(F)C(F)(F)C(F)(F)C(F)(F)C(F)(F)C(F)(F)C=C | inactive | – |
| O=S(=O)(O)C(F)(F)C(F)(F)C(F)(F)C(F)(F)C(F)(F)C(F)(F)C(F)(F)F | inactive | – |
| O=C(O)C=C(C(F)(F)F)C(F)(F)F | inactive | – |
| FC(F)(I)C(F)(F)C(F)(F)C(F)(F)I | – | 58.2 µM (active) and 46.9 µM (active) and 54.8 µM (active) |
| O=C(O)C(F)(F)C(F)(F)C(F)(F)C(F)(F)C(F)(F)C(F)(F)C(F)(F)C(F)(F)C(F)(F)C(F)(F)C(F)(F)C(F)(F)F | inactive | – |
| CCCCCCCOC(=O)c1ccccc1C(=O)OCCCCCCC | inactive | – |
| OCC(F)(F)C(F)(F)C(F)(F)F | inactive | – |

| Compound | outcome | AC50 |
| --- | --- | --- |
| COC(=O)CCC(F)(F)C(F)(F)C(F)(F)C(F)(F)F | inactive | – |
| OCC(F)(F)C(F)(F)C(F)(F)C(F)F | inactive | – |
| CO[Si](OC)(c1ccccc1)c1ccccc1 | – | 26.6 µM (active) |
| O=C(O)C(F)(F)C(F)(F)F | inactive | – |
| FC(F)(F)C(F)(F)C(F)(F)CI | inactive | – |
| CCCCCCC(C)OC(=O)CCCCC(=O)OC(C)CCCCCC (stereo not given) | inactive | – |
| OCC(F)(F)C(F)(F)C(F)(F)C(F)(F)C(F)(F)C(F)F | inactive | – |
| Nc1ccc([N+](=O)[O-])cc1O | inactive | – |
| OCCCC(F)(F)C(F)(F)C(F)(F)C(F)(F)C(F)(F)C(F)(F)C(F)(F)F | – | 47.6 µM (active) and 46.4 µM (active) |
| FC(F)(F)C(F)(F)C(F)(F)C(F)(F)C(F)(F)C(F)(F)CC1CO1 (stereo not given) | inactive | – |
| FC(F)(F)C(F)(F)C(F)(F)C(F)(F)CCI | inactive | – |
| C=CC(F)(F)C(F)(F)C(F)(F)C(F)(F)C(F)(F)C(F)(F)C(F)(F)C(F)(F)F | inactive | – |
| CC(CCl)OP(=O)(OC(C)CCl)OC(C)CCl (stereo not given) | inactive | – |
| FC(F)(Br)C(F)(F)C(F)(F)C(F)(F)C(F)(F)C(F)(F)Br | inactive | – |
| FC(F)(F)C(F)(F)C(F)(F)C(F)(F)C(F)(F)C(F)(F)CCS | inactive | – |
| O=C(O)C(F)(OC(F)(F)C(F)(OC(F)(F)C(F)(F)C(F)(F)F)C(F)(F)F)C(F)(F)F (stereo not given) | inactive | – |
| CCCCOCCOCCOC(=O)CCCCC(=O)OCCOCCOCCCC | inactive | – |
| O=C(O)C(F)(F)C(F)(F)C(F)(F)C(F)(F)C(F)(F)C(F)(F)C(F)(F)C(F)(F)Cl | – | 18.3 µM (active) and 17.9 µM (active) |
| OCC(F)(F)C(F)(F)C(F)(F)C(F)(F)C(F)(F)C(F)(F)F | inactive | – |
| FC(F)(F)C(F)(F)C(F)(F)C(F)(F)C(F)(F)C(F)(F)C(F)(F)Br | inactive | – |
